Nrf2 inh = Nrf2 pathway inhibition; A549 ARE-Fluc reporter, luciferase luminescence, 18-24 h; Potency, µM (highest dose often 46 µM), actives largely listed as inhibitors; 360,000 compounds, 2.1% hits; AID 504444; note: nearly all actives have a fitted effect of over 60% in size
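Nrf2 activity is the BugLite luminescence, read 15 min after reagent at room temperature, following CellTiter-Fluor cytotoxicity readout (30 min, 37C). Compound titrations were applied for 18-24 h to 5000 A549 ARE_Fluc cells/well in 5% FBS OPTI-MEM.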
Nrf2 ARE act = Nrf2 pathway activation. AREc32 ARE-luciferase reporter (MCF7-derived line), luminescence, 24 h. Potency, µM (top dose mostly 46.1 µM), hits mostly activators. 410,000 compounds, 0.31% hits. AID 624171; note: nearly all actives have a fitted effect of over 65% in size
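AREc32 cells carrying an ARE-driven firefly luciferase, 1000 cells/well in OPTI-MEM with 5% FBS, dosed after overnight attachment and incubated 24 hr at 37 deg C. Steady-Glo luminescence read after 30 min at RT.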
A549 viability = counter-screen for Nrf2 inhibitors: cytotoxicity in A549 cells. A549 ARE-Fluc cells, CellTiter-Fluor viability, 18-24 h. Potency, µM (series often up to 46 µM), most hits filed as inhibitors. 390,000 compounds, 0.16% hits. AID 504648
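Cytotoxicity counterscreen: CellTiter-Fluor fluorescence was measured in A549 ARE_Fluc cells after 18-24 h of compound exposure in a concentration series. The subsequent BugLite luminescent read reports ARE-luciferase activity.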
12-LOX inh = inhibitors of human 12S-lipoxygenase ALOX12. AID 1671190. purified 12hLO, xylenol orange hydroperoxide absorbance. Potency, µM (titrated, usually from 108 µM), hits mostly inhibitors. 580,000 compounds, 1.1% hits
Target sequence (P18054 whole entry, looked up): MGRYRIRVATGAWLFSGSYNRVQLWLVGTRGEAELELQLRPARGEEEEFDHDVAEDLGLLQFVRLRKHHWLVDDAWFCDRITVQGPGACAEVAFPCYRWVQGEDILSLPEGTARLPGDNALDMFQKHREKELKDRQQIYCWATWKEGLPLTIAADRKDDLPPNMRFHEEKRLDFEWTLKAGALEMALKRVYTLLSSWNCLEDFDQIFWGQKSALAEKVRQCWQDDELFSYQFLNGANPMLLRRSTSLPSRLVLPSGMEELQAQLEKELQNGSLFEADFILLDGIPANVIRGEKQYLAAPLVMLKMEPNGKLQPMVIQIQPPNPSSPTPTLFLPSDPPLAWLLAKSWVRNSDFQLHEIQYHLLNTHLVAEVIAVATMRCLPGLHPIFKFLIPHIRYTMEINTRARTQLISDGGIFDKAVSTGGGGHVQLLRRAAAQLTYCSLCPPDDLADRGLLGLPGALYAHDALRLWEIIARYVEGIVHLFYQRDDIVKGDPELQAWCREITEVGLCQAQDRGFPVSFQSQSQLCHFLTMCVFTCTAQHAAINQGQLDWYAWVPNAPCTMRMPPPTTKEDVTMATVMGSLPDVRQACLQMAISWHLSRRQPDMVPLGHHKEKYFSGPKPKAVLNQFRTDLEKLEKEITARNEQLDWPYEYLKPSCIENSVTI
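Purified human 12hLO (150 nM final) in 25 mM Hepes, 0.01% Triton X-100, pH 7.0 was preincubated 15 min at room temperature with compound. Then 40 uM arachidonic acid was added, 30 min. Hydroperoxide was read by Fe-XO absorbance ratio 573/405 nm.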
LDHA inh = inhibitors of human lactate dehydrogenase A. AID 1347041. 480,000 compounds, 0.15% hits. activity change, % (values are at about 110 or 230 µM). P00338. purified LDHA, NADH/diaphorase-resazurin fluorescence; active compounds read low; in the data active = activity change below about -30%; inconclusive = mostly about -25% to -30%
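Resorufin fluorescence (ex540/em590), read at 0 and 20 min after diaphorase/resazurin addition, reports the NADH left after a 5 min room-temperature reaction of 2 nM human LDH5 with 0.06 mM NADH and 0.2 mM pyruvate.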
ERG Ets-DNA blk = inhibitors of human ERG Ets domain-DNA interaction. 370,000 compounds, 0.028% hits. P11308. Potency, µM (highest dose often 76.9 µM), usual class: inhibitors. fluorescence polarization, His-ERG Ets domain / labelled DNA; active = well fitted inhibition curve with a large enough effect in the polarisation, with a control signal flat; inconclusive = small, poorly fitted or top-dose-only effect, or effect the other way, or a change in a side signal; inactive = no such curve, though single readings can be large or run the other way; the % refers to the polarisation;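 note: polarization taken with two DNA probes labelled with fluorescein and Texas red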
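His-tagged ERG Ets domain (1 uM in the protein solution; 300mM KCl, 50mM Tris-HCl, 1mM EDTA, 1mM DTT, pH 7.5) received compound, then a probe mix of 5 nM fluorescein-DNA and 100nM Texas-615-DNA. Fluorescence polarization was read for both dyes.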
Hits are given with their value; n = inactive; u = inconclusive; x = no result given; ! = a repeat was not active; [ ] = another dose, or the depositor's remark. Only some compounds are listed: those with a hit (about 2.7% of all), similar ones and a draw of the others. Unless noted, calls come from the whole dose curve; as a rule, active = well fitted curve in the direction sought with a large enough effect; inconclusive = small, poorly fitted or top-dose-only effect, or another doubt; inactive = no such curve, though single readings can be large; an effect the other way counts as inactive or inconclusive.

SMILES	Nrf2 inh	Nrf2 ARE act	A549 viability	12-LOX inh	LDHA inh	ERG Ets-DNA blk
CC(C(=O)Nc1ccc(F)cc1)n1cnc2c1c(=O)n(C)c(=O)n2C (stereo not drawn)	x	x	x	n	n	x
Cc1cccc(NC(=O)CSc2nc3ccccc3c(=O)n2C)c1	12µM	n	n	u	n	n
O=CC(Cl)=C(Sc1ccc(Cl)cc1)Sc1ccc(Cl)cc1	x	x	x	n	n	x
CCc1noc(-c2ccn3c(CNC(=O)c4cccc(Cl)c4)nnc3c2)n1	x	x	x	n	x	x
CC1(C)CC(=O)C2=C(C1)OC(N)=C(C#N)C2c1ccc(-c2ccc(Br)cc2)o1 (stereo not drawn)	x	x	x	20µM	n	x
N=c1c2c(ncn1-c1ccccc1)Oc1ccc3ccccc3c1C2c1ccc2c(c1)OCO2 (stereo not drawn)	20.6µM	x	14.6µM	x	n	x
COc1cc(OC)c(C=Cc2ccncn2)c(OC)c1	x	n	x	u	n	x
O=C(c1cccc(C(=O)N2CCN(Cc3ccccc3)CC2)c1)N1CCN(Cc2ccccc2)CC1	u	n	n	n	n	n
CC(=O)Nc1c(C)noc1/C=C\c1ccc(C)c(S(=O)(=O)Nc2cccc(C)c2C)c1	x	x	x	n	n	x
O=C(Cc1ccccc1Cl)N1CCC2(CC1)NC(=O)N(c1ccc(F)cc1)N2	x	x	x	2.24µM	x	x
Nn1c(Cc2ccc(Br)cc2)n[nH]c1=S	u	n	n	28.2µM	n	n
CC(C)c1ccc(-c2csc(NC(=O)COCc3nc4ccccc4c(=O)[nH]3)n2)cc1	x	x	x	n	n	x
O=C1NCc2ccccc2CC12CCN(Cc1ccc(Oc3ccccc3)cc1)C2 (stereo not drawn)	x	x	x	35.5µM	x	x
Cc1cccc(NC(=S)NCCc2c[nH]c3ccccc23)c1	n	n	n	40µM	n	n
COc1ccc(C2=Nn3c(nnc3-c3ccccc3Cl)SC2)cc1OCC1CC1	20.6µM	n	u	u	n	x
O=[N+]([O-])c1cc(CN2CCOCC2)c2cccnc2c1O	23.1µM	n	u	x	n	n
Cc1ccc2c(Cl)cc(Cl)c(OCC(=O)NC(=O)NCc3ccccc3)c2n1	x	x	x	u	n	x
COc1ccc(/C=C/C(=O)Oc2ccc3oc4ccccc4c3c2)cc1OC	x	x	x	n	n	x
COC(=O)c1cc2c(c3c4cc(C)ccc4n(S(=O)(=O)c4ccc(C)cc4)c13)C(=O)N(Cc1ccccc1)C2	x	x	x	n	x	x
COc1ccc(NC(=S)NC(=O)/C=C/c2cccs2)cc1	n	n	n	n	n	n
C/C(=N\NC(=O)c1ccc(C(C)(C)C)cc1)c1ccc2ccccc2c1	x	x	x	n	n	x
CN1CC(=O)N(C2CCC2)Cc2c1ncnc2N1CCC(c2ccccc2)CC1	x	x	x	n	x	x
C(#CCN1CCN(Cc2ccccc2)CC1)COCCOC(c1ccccc1)c1ccccc1	x	x	x	n	n	x
Cc1ccc(O)c(NC(=S)NC(=O)/C=C/c2ccccc2)c1	n	11µM	n	n	n	n
CCOC(=O)c1ccc(NC(=O)c2ccc(CN3CCOCC3)cc2)cc1	5.17µM	n	u	n	n	n
SMILES	Nrf2 inh	Nrf2 ARE act	A549 viability	12-LOX inh	LDHA inh	ERG Ets-DNA blk
CCCCCCCCS(=O)CCC(=O)O (stereo not drawn)	n	n	n	25.1µM	n	n
COc1cc(-c2nn3c(-c4cc(-c5ccccc5)n[nH]4)nnc3s2)cc(OC)c1OC	21µM	x	u	x	n	x
COc1ccc(-c2nc(SCC(=O)Nc3ccccc3)c(-c3ccc(F)cc3)[nH]2)cc1OC	15µM	n	u	n	n	n
O=C(CN1CCCC1)Nc1ccccc1C(=O)c1ccccc1	n	n	n	n	n	n
CC(C)Cc1nc(NCc2cccnc2)c(C#N)c2c1CCCC2	x	x	x	n	n	x
CCN(CC)c1ccc(NS(=O)(=O)c2ccc3c(c2)CCCC3)cc1C(=O)O	x	x	x	7.94µM	n	x
COc1ccc(CNc2oc(-c3ccc(COc4ccccc4C)o3)nc2C#N)cc1	20.6µM	n	n	n	n	n
Cc1nc(NCc2ccc3c(c2)OCO3)c2oc3ccccc3c2n1	n	n	n	22µM	n	x
CCC1CCCCN1C(=O)CSc1nc(-c2ccc(OC)cc2)cc(C(F)(F)F)n1 (stereo not drawn)	21µM	n	n	n	n	n
O=C(CN1C(=O)/C(=C/c2ccco2)SC1=S)Nc1ccc(C(=O)O)c(O)c1	u	n	n	28µM	n	n
O=C(COc1cccc(Cl)c1)NC1CCCN(c2ncccn2)C1 (stereo not drawn)	x	x	x	n	n	x
O=C(CC(=O)Nc1ccccc1C(F)(F)F)Nc1ccccc1C(F)(F)F	n	n	n	n	n	n
CC(=O)c1cccc(S(=O)(=O)NCCC(=O)NC(C)C)c1	x	x	x	n	n	x
Cc1ccc(NS(=O)(=O)c2ccc(N3CCN(c4ccc(O)cc4)CC3)c([N+](=O)[O-])c2)c(C)c1	u	n	n	u	n	n
CC(C)N1CCc2c(sc(NC(=O)c3ccco3)c2-c2nc3ccccc3s2)C1	x	x	x	u	n	x
COC(=O)N[C@H](c1ccccc1)[C@@]1(C)C[C@@H]1[C@@H](C)C(=O)Nc1ccc2ccccc2c1	18µM!	n	u	n	n	n
S=C(SSC(=S)N1CCOCC1)N1CCOCC1	x	n	x	5µM	n	x
COc1ccc(OC)c(CNS(=O)(=O)c2ccc(-c3cc(C(F)(F)F)on3)s2)c1	16µM	n	n	n	n	n
CC1=NN(c2ccccc2)C(=O)/C1=C/C=C/c1ccccc1	n	11µM	n	n	n	n
CCc1ccc(-c2nn(-c3ccccc3)cc2C2SCC(=O)N2Cc2ccco2)cc1 (stereo not drawn)	n	n	n	n	n	n
Clc1cccc(Cl)c1C1Nc2cccc3cccc(c23)N1	9.2µM	u	u	u	n	n
COc1ccccc1/C=C/C=C1N=C(/C=C/c2ccc(Cl)cc2)OC/1=O	n	n	n	u	n	n
CCOc1ccc(OCC)c(NC(=O)CSc2nc3ccccc3c(=O)n2C)c1	10µM	n	n	n	n	n
COc1ccc(C(=O)Nc2oc3ccccc3c(=O)c2-c2ccc(Cl)cc2)cc1	x	x	x	n	n	x
CSc1nsc(SCC(=O)Nc2ccc(Cl)c(C(=O)O)c2)n1	u	n	n	n	n	n
COc1ccc(NC(=O)C(C)N2c3cccc4cccc(c34)S2(=O)=O)cc1 (stereo not drawn)	x	n	n	n	n	n
CCC(c1nnnn1CS(=O)(=O)c1ccc(C)cc1)N1CCN(c2nc3ccccc3s2)CC1 (stereo not drawn)	8.2µM	n	n	n	n	x
CC(C)C1C/C(=N/NC(N)=S)C=C2CCCCC21 (stereo not drawn)	x	x	x	u	n	x
